Compound activity as filed in PubChem.
A selection: hits, their analogues and other compounds. The true share with any hit is near 7.9%.
HT1080-NT tox: kills 2HG-producing HT-1080-NT fibrosarcoma cells. Potency, µM (highest dose often 46.1 µM), for inactives: at the highest dose activity, negative = less viability, hits mostly cytotoxic. AID 686970. 360,000 compounds, 1.6% hits. HT-1080-NT fibrosarcoma viability, CellTiter-Glo ATP luminescence, 48 h;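 further: NT is the 2HG producing partner of a matched IDH1 knockdown line; 0% = DMSO-treated cells and -100% = media-only wells without cells; nearly all actives have a fitted effect of over 55% in size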
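Toxicity toward the 2HG-producing NT line was scored as %Activity, normalised to DMSO and no-cell wells, from CellTiter-Glo luminescence after 48 hours' treatment.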
SW480 rereplic: DNA re-replication induction in SW480 cells; SW480 DNA re-replication, Hoechst DNA content imaging, 48 h; Potency, µM (titrated, usually from 46.1 µM), without a hit: top-dose re-replication activation, usual class: activators; 340,000 compounds, 1.8% hits; further: % of control where 0% means no effect; nearly all actives have a fitted effect of over 55% in size
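Image-based DNA-content assay: after two days of treatment, nuclei were labelled with the DNA dye Hoechst and imaged, and hits were compounds raising the count of nuclei showing high fluorescence intensity.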
HT1080 IDH1KD tx: toxicity to HT-1080 IDH1 knockdown cells (counter line). HT-1080 IDH1 knockdown viability, ATP luminescence, 48 h. Potency, µM (top dose mostly 46.1 µM), inactives show top-dose activity, negative = toxicity, usual class: cytotoxic. 360,000 compounds, 2% hits;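 further: 0% = DMSO wells and -100% = cell-free medium wells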
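Cytotoxicity counter-line: IDH1KD HT-1080, 48 h, CellTiter-Glo. Curves classed by r2, magnitude and activity.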
KB-3-1 tox: kills parental KB-3-1 adenocarcinoma cells; KB-3-1 viability, CellTiter-Glo ATP luminescence, 72 h; Potency, µM (series often up to 46.1 µM), usual class: cytotoxic; 400,000 compounds, 1.4% hits; further: on the % scale 0 is the no-effect control and ±100 the full control effect; nearly all actives have a fitted effect of over 60% in size
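Cytotoxicity in the drug-sensitive parental line KB-3-1 was scored as loss of CellTiter-Glo luminescence following 72 h incubation with compound. Values come from curve fitting of normalized concentration-response data.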
KB-V1 MDR tox: KB-V1 MDR subline cytotoxicity; KB-V1 MDR cells viability, CellTiter-Glo, 72 h; AID 1347076; 400,000 compounds, 3.4% hits; Potency, µM (top dose mostly 46.1 µM), usual class: cytotoxic; further: on the % scale 0 is the no-effect control and ±100 the full control effect; nearly all actives have a fitted effect of over 60% in size
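Drug-selected KB-V1 cells, grown in DMEM lacking phenol red with 10% FBS, receive compound titrations; after three days at 37 degrees C, surviving cell ATP is quantified by CellTiter-Glo luminescence and responses normalized and curve-fitted.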
MCF10A rereplic: induces DNA re-replication in MCF 10a normal breast cells; 350,000 compounds, 2.9% hits; MCF 10A DNA re-replication, Hoechst nuclear intensity, 48 h; AID 624296; Potency, µM (doses to about 46.1 µM), without a hit: at the top dose activity, positive = re-replication, most hits filed as activators; further: % of control where 0% means no effect; nearly all actives have a fitted effect of over 50% in size
* hit, by the source's call; i = inactive; ? = inconclusive; / = not tested or not shown; [ ] = dose if it differs, or a comment. The call rests on the fitted dose curve; in most records, active means well fitted curve in the direction sought with a large enough effect; inconclusive means small, poorly fitted or top-dose-only effect, or another doubt; inactive means no such curve, though single readings can be large; an effect the other way counts as inactive or inconclusive. Potency means the concentration at half of the fitted maximal effect.

SMILES	HT1080-NT tox	SW480 rereplic	HT1080 IDH1KD tx	KB-3-1 tox	KB-V1 MDR tox	MCF10A rereplic
COc1ccc(CNC(=O)c2ccc3c(c2)CCN3S(=O)(=O)c2ccc(Cl)cc2)cc1	/	/	/	i	i	/
Cc1ccc(C(=O)Cn2c(C(=O)/C=C/c3ccccc3)nc3ccccc32)cc1	?	?	?	?	13µM*	23µM*
Cc1ccc(NC(=O)COc2cccc(-n3cnnn3)c2)cc1S(=O)(=O)N1CCOCC1	-2%	4%	-4%	i	i	10%
COc1nc(OC)nc(N2CCC(C(=O)NCc3cccs3)CC2)n1	-8%	-16%	-11%	i	18µM*	-2%
Cc1ccc(CSCc2nc3ccccc3[nH]2)cc1	-1%	?	?	i	i	16µM*
CCCCNc1ccc(/C=C2\C=Cc3ccccc32)cc1	/	/	/	?	i	/
CC1CCc2c(sc3nnn(CCCCOc4ccc(Cl)cc4)c(=O)c23)C1 (centres undefined)	/	/	/	i	i	/
N#Cc1ccc(NC(=O)Nc2ccc(Cl)cc2)cc1	15µM*	2%	?	21µM*	?	-2%
Cc1ccc(-n2c(SCCC(C)C)nc3sc4c(c3c2=O)CC(C)(C)OC4)cc1	/	/	/	i	?	/
NC(=O)c1ccccc1NC(=O)/C=C/c1cccc(Cl)c1	-1%	-15%	0%	i	i	12%
O=C(/C=C/c1ccccc1)NC(=S)Nc1ccccc1	-6%	?	1%	i	?	-11%
Cc1nc(N2CCC(C)CC2)c2c(C)c(C(=O)Nc3ccc(C)c(F)c3)sc2n1	13%	-5%	-6%	i	i	-1%
COc1cccc(C2=CC(=O)C[C@H](c3ccc(Cl)cc3)C2)c1OC	-17%	0%	-10%	i	i	23µM*
COc1ccccc1C(=O)n1nc(-c2ccccc2)nc1NCc1ccc(Cl)cc1	/	/	/	?	15µM*	/
Cn1c(NCc2ccc3occc3c2)nc2cc(-c3ccc(F)cc3)sc2c1=O	14%	/	-29%	i	i	/
CCOC(=O)c1[nH]c2ccc(F)cc2c1NC(=O)CN1CCN(C/C=C/c2ccccc2)CC1	21µM*	?	26µM*	i	?	15µM*
O=C(Nc1ccc(S(=O)(=O)N2CCOCC2)cc1)c1ccco1	11%	-8%	15%	i	i	-11%
Clc1ccc(-c2cnc3n2CCC3)cc1	35µM*	-2%	?	i	i	20%
CCCCOc1ccc(C(=O)NCC(=O)NCc2ccccn2)cc1	-28%	?	-30%	0.52µM*	?	57%
Brc1ccc(-c2nc3ccc(Br)cn3c2Cc2ccccc2)cc1	?	/	?	?	i	/
Cc1ccc(CNC(=O)Cc2ccc(Br)cc2)cc1	23µM*	?	8.2µM*	?	?	6.5µM*
COC(=O)c1ccccc1NC(=O)CC(NCc1ccccc1)C(=O)O (centres undefined)	1%	21µM*	-13%	i	i	0%
CCOC(=O)CN1C(=O)Nc2ccc(Br)cc2C1c1ccccc1 (centres undefined)	-3%	13%	-11%	i	i	5%
Cc1nc2ccc(S(=O)(=O)NC(C(=O)N3CCN(c4cccc(Cl)c4)CC3)C(C)C)cc2s1 (centres undefined)	/	/	/	i	i	/
O=C(c1cccc(F)c1)N1CCN(c2cccc(Cl)c2)CC1	?	?	15µM*	21µM*	12µM*	?
SMILES	HT1080-NT tox	SW480 rereplic	HT1080 IDH1KD tx	KB-3-1 tox	KB-V1 MDR tox	MCF10A rereplic
CC(=O)Nc1ccc(S(=O)(=O)NNc2ccc([N+](=O)[O-])cc2)cc1	?	-4%	16µM*	?	i	?
Cc1ccc(-n2c(SCC(=O)NCc3ccco3)nnc2-c2cccnc2)c(C)c1	23%	20%	13%	i	21µM*	8%
CC(=O)Nc1cc(-c2ccccc2Cl)cn2c(-c3ccc(S(C)(=O)=O)cc3)cnc12	?	/	-20%	i	i	/
COc1ccc(C(=O)c2coc3c2C(=O)C(=O)c2ccccc2-3)cc1	?	?	?	i	i	?
CCc1ccc(CNC(=O)CN2C(=O)C3CCCCN3c3ccc(C(=O)N4CCCC4)cc32)cc1 (centres undefined)	/	/	/	i	i	/
COc1ccc(-c2cn3cc(C)ccc3n2)cc1Br	0%	-4%	-20%	i	i	22%
COc1ccc(-c2nnc(NC(=O)c3cc(C)on3)s2)cc1	9%	2%	12%	i	i	11%
N#CC1=C(N)Oc2cc3ccccc3cc2C1c1cccs1 (centres undefined)	?	?	?	10µM*	i	?
Cc1cc(C(=O)COC(=O)c2ccccc2O)c(C)n1CC1CCCO1 (centres undefined)	-3%[9.24 µM]	-15%	?	i	?	12%
CCc1cc2cc(C(=O)N3CCN(Cc4ccccc4)CC3)sc2s1	3%	-8%	2%	21µM*	15µM*	?
Cc1cc2c(cc1C)N(C(=O)CCl)CCN2C(=O)CCl	?	3.7µM*	?	15µM*	7.3µM*	4.6µM*
CS(=O)(=O)Nc1ccc(C2=NN(C(=O)c3ccccc3)C(c3cccs3)C2)cc1 (centres undefined)	-10%	-12%	-10%	i	?	4%
COc1cccc(C(=O)NCC(c2ccc3c(c2)OCO3)N2CCN(C)CC2)c1 (centres undefined)	/	/	/	i	i	/
O=C(N/N=C/c1ccc(N2CCOCC2)o1)c1ccccc1[N+](=O)[O-]	21%	20%	19%	i	i	?
Cc1ccccc1NCc1ccc([N+](=O)[O-])s1	?	?	-3%	?	i	4.6µM*
O=C(NNc1c2ccccc2nc2ccccc12)c1ccc(O)cc1	-7%	6%	-20%	i	i	-4%
COc1ccc(C(=O)Nc2cnn(Cc3ccc(Cl)cc3)c2)cc1OC	?	-694%	?	5.8µM*	i	12µM*
CC(=O)N1CCN(c2cccc(Nc3nn4c(=O)c5ccccc5nc4s3)c2)CC1	/	/	/	i	i	/
